Bioassay records from PubChem BioAssay.
KCNH2 3.1 block: inhibitors of human KCNH2 3.1 potassium channel isoform. activity change, % (tested at about 1.8 µM). hit rate 0.95% among 340,000. U2OS KCNH2 3.1, thallium flux FluxOr; stronger effect = lower value. AID 720553;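 active = maximum activity change below -70%; inconclusive = maximum activity change from -70% to -50%; inactive = maximum activity change above -50%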;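 note: thallium influx rate constant from kinetic fluorescence after stimulation buffer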
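Kinetic fluorescence (2 min after stimulation buffer) measures Tl+ influx through KCNH2 3.1 expressed by viral transduction in U2OS cells; the rate constant is normalized against DMSO controls serving as positive and negative references.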
CXXC DNA block: inhibitors of human MLL CXXC domain-DNA interaction; Q03164; MLL-CXXC / FITC-HOXA9 DNA fluorescence polarization; Potency, µM (doses to about 115 µM), most hits filed as inhibitors; hit rate 0.037% among 290,000; AID 2662; active = well fitted inhibition curve with a large enough effect in the polarisation, with a control signal flat, not every such curve was filed as active; inconclusive = small, poorly fitted or top-dose-only effect, or effect the other way, or a change in a side signal; inactive = no such curve, though single readings can be large or run the other way; the % refers to the polarisation
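Fluorescence polarization: 7 uM MLL-CXXC (stock) preincubated 5 min with compounds, then 50 nM fluorescein-HOX-A9 DNA (stock) added; 30 min ambient. Buffer 50 mM Tris-HCl pH 7.5, 50 mM NaCl, 1 mM DTT, 0.05% BSA.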
Menin MLL FP TR: inhibitors of human menin-MLL interaction, mutant MLL peptide; Menin + Texas Red MLL mutant peptide, fluorescence polarization; Potency, µM (titrated, usually from 61.6 µM), actives largely listed as inhibitors; hit rate 0.23% among 270,000; AID 1768; active = well fitted inhibition curve with a large enough effect in the polarisation, with a control signal flat, not every such curve was filed as active; inconclusive = small, poorly fitted or top-dose-only effect, or effect the other way, or a change in a side signal; inactive = no such curve, though single readings can be large or run the other way; the % refers to the polarisation
hERG WT inh: blocks the wildtype human KCNH2 potassium channel. U2OS, BacMam KCNH2, thallium flux FluxOr; stronger effect = lower value. activity change, % at 1.84 µM. hit rate 0.37% among 340,000. AID 720551;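 active = maximum activity change below -70%; inconclusive = maximum activity change between -70% and -50%; inactive = maximum activity change above -50%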
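U2OS cells were transduced with wild-type KCNH2 virus (2.03 x 10^8 / mL) for 4 h at room temperature, then cultured overnight at 37 C. Thallium flux was read with FluxOr dye. Rate constants were normalized to DMSO controls.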
Menin MLL FP FL: inhibitors of human menin-MLL interaction, wild-type MLL peptide. Fluorescence polarization, fluorescein-MLL peptide displacement from menin. FP activity change, % at 61.4 µM. 290,000 tested, under 10 active; active = well fitted curve in the direction sought with a large enough effect in the polarisation, not every such curve was filed as active; inconclusive = small, poorly fitted or top-dose-only effect, or effect the other way, or a change in a side signal; inactive = no such curve, though single readings can be large or run the other way; the % refers to the polarisation
MLL CXXC Fl: disrupts human MLL CXXC domain binding to DNA. shares compounds with CXXC DNA block. MLL CXXC-DNA binding, fluorescein FP. Potency, µM (series often up to 345 µM), actives largely listed as inhibitors. hit rate 70% among 200. AID 624160; note: nearly all actives have a fitted effect of over 80% in size
MLL CXXC TxRed: inhibitors of human MLL CXXC domain-DNA interaction, Texas Red format | shares compounds with CXXC DNA block | MLL CXXC-DNA binding, Texas Red fluorescence polarization | Potency, µM (series often up to 345 µM), usual class: inhibitors | hit rate 40% among 200; note: nearly all actives have a fitted effect of over 75% in size
MLL CXXC HTRF: disrupts human MLL CXXC domain binding to DNA by HTRF; shares compounds with CXXC DNA block; MLL CXXC-DNA binding, HTRF, biochemical; Potency, µM (doses to about 172 µM), usual class: inhibitors; hit rate 30% among 210; note: nearly all actives have a fitted effect of over 80% in size
Numbers stand for hits; i = inactive; ? = inconclusive; nt = not tested or not shown. Sampled rows, rich in hits. Any-hit rate of the full collection: about 1.1%. Unless noted, calls come from the whole dose curve; as a rule, active = well fitted inhibition curve with a large enough effect; inconclusive = small, poorly fitted or top-dose-only effect; inactive = no such curve, though single readings can be large or run the other way.

SMILES	KCNH2 3.1 block	CXXC DNA block	Menin MLL FP TR	hERG WT inh	Menin MLL FP FL	MLL CXXC Fl	MLL CXXC TxRed	MLL CXXC HTRF
Cc1cc(/C=C2\C(=O)NC(=O)N(Cc3ccccc3Cl)C2=O)c(C)n1-c1ccc(C(=O)O)cc1	i	?	?	i	i	14µM	50µM	?
CCC(C(=O)O)C1CCC(C)C(C(C)C(O)C(C)C(=O)C(CC)C2OC3(C=CC(O)[C@@]4(CC[C@](C)(C5CC[C@@](O)(CC)C(C)O5)O4)O3)C(C)CC2C)O1 (some centres not stated)	nt	i	i	nt	?	nt	nt	nt
Cc1c(Cl)cccc1N1C(=O)NC(=O)/C(=C\c2cc(C)n(-c3cccc(C(=O)O)c3C)c2C)C1=O	i	?	i	i	i	7.1µM	71µM	i
O=C1NC(=O)C(=Cc2cn(CCOc3ccc4c(c3)OCO4)c3ccccc23)C(=O)N1	i	35µM	i	i	?	159µM	?	i
COC(=O)C1=C(c2ccc(C(C)=O)cc2)C[C@@H]2CC[C@H]1N2C(=O)N1CCCCC1	i	nt	nt	i	nt	nt	nt	nt
COC(=O)C1=C(c2ccc(F)cc2OCc2ccccc2)C[C@@H]2CC[C@H]1N2C(=O)NCc1ccc([N+](=O)[O-])cc1	-88	nt	nt	i	nt	nt	nt	nt
Clc1ccc([C@@H](OCCN2CCCCC2)c2ccccc2)cc1	nt	i	i	nt	i	nt	nt	nt
CC1CCCC(C)N1C(=O)CSc1nc2c(c(=O)n(C)c(=O)n2C)n1C (configuration not stated)	i	i	i	i	i	nt	nt	nt
COc1ccccc1CN1CCCC(C(=O)c2ccccc2OC)C1 (configuration not stated)	i	i	i	i	i	nt	nt	nt
O=C1c2ccccc2C(=O)C1C(=O)C(c1ccccc1)c1ccccc1	nt	i	?	nt	i	nt	nt	nt
Cc1cc(/C=C2\C(=O)NC(=O)N(c3ccc(F)cc3)C2=O)c(C)n1-c1ccc(C(=O)O)cc1	i	?	i	i	?	36µM	100µM	i
O=C(O)CCC(=O)NCCC1=c2ccccc2=N/C1=C\c1c(O)n(Cc2ccc(F)cc2)c(=S)[nH]c1=O	i	20µM	nt	i	i	22µM	56µM	15µM
CCOC(=O)N(C)C(=O)CSP(=S)(OCC)OCC	nt	nt	i	nt	?	nt	nt	nt
O=C(CN1CC=C(c2ccccc2)CC1)NC(=O)NCc1ccco1	-90	i	i	i	i	nt	nt	nt
Cc1cc(/C=C2/C(=O)NC(=O)N(c3ccccc3)C2=O)c(C)n1-c1ccc(F)cc1	i	nt	nt	i	nt	nt	nt	nt
O=C(O)CCCC[C@@H]1SC[C@H]2NC(=O)N[C@@H]12	nt	nt	i	nt	i	nt	nt	nt
CN1CCN(c2ccc([N+](=O)[O-])c(Sc3nncn3C)c2)CC1	-123	i	i	i	i	nt	nt	nt
COc1ccc2c(c1OC)C(=O)OC2c1c(O)n(Cc2ccc(F)cc2)c(=O)[nH]c1=O (configuration not stated)	i	13µM	i	i	i	25µM	113µM	97µM
CCOC(=O)N1CCN(/[N+]([O-])=N/Oc2ccc([N+](=O)[O-])cc2[N+](=O)[O-])CC1C (configuration not stated)	nt	nt	i	nt	i	nt	nt	nt
CCOC(=O)C1(CCOc2ccccc2)CCN(C(C)CSC)CC1 (configuration not stated)	i	i	i	i	i	nt	nt	nt
Cn1c(O)c(/C=C/C=Nc2ccccc2)c(=O)n(C)c1=O	i	i	i	-88	?	nt	nt	nt
Nc1ccc2ccccc2c1	nt	nt	nt	i	nt	nt	nt	nt
COC(=O)C(O)(c1ccc(N=Cc2ccccc2O)c(C)c1)C(F)(F)F (configuration not stated)	i	?	i	-113	i	nt	nt	nt
CN1CC(C(=O)c2ccc([N+](=O)[O-])cc2)C(c2ccc(Cl)cc2)C1 (configuration not stated)	-73	i	?	i	i	nt	nt	nt
C[n+]1c2cc(N)ccc2cc2ccc(N)cc21	i	?	i	i	?	0.63µM	142µM	97µM
SMILES	KCNH2 3.1 block	CXXC DNA block	Menin MLL FP TR	hERG WT inh	Menin MLL FP FL	MLL CXXC Fl	MLL CXXC TxRed	MLL CXXC HTRF
Cc1ccc(N2C(=O)NC(=O)/C(=C\c3cc(C)n(-c4ccc(C(=O)O)cc4)c3C)C2=O)cc1	?	i	i	i	i	nt	nt	nt
Cc1ccc(N2C(=O)NC(=O)/C(=C\c3cc(C)n(-c4cc(C(=O)O)cc(C(=O)O)c4)c3C)C2=O)cc1	i	8.9µM	i	-97	i	36µM	40µM	122µM
CN1CC=C(/C=C/c2ccc(-c3ccccc3)cc2)CC1	-90	i	i	i	i	nt	nt	nt
Cc1cc(/C=C2\C(=O)NC(=O)N(c3cccc(F)c3)C2=O)c(C)n1-c1ccc(C(=O)O)c(Cl)c1	i	13µM	i	i	?	i	89µM	i
Cc1cc(/C=C2\C(=O)NC(=O)N(Cc3ccco3)C2=O)c(C)n1-c1ccc(C(=O)O)cc1	i	28µM	nt	i	i	1.4µM	142µM	i
CCCCOP(=O)(OCCCC)C(Nc1ccc(C(=O)OCC)cc1)c1ccncc1 (configuration not stated)	i	i	3.2µM	i	i	nt	nt	nt
CCCCNC(=O)Oc1c(Br)cc2sc(=O)oc2c1Br	nt	i	nt	nt	i	nt	nt	nt
O=c1[nH]c(=O)n(Cc2ccc(F)cc2)c(O)c1C=NCc1cccnc1	i	i	i	i	i	nt	nt	nt
c1nc[n]([Sn]([CH]2CCCCC2)([CH]2CCCCC2)[CH]2CCCCC2)n1	nt	nt	i	nt	i	nt	nt	nt
COc1ccc(C(=O)C2CN(C)CC2c2ccc(Cl)cc2)cc1 (configuration not stated)	i	i	i	i	i	nt	nt	nt
C=CCN1C(=O)C2(C(C(=O)OCC)=C(N)Oc3ccccc32)c2c1c1ccccc1oc2=O (configuration not stated)	-109	i	i	i	i	nt	nt	nt
C=CC(C)(C)c1c2c(c(O)c3c(=O)c4ccc(O)c(O)c4oc13)C=CC(C)(C)O2	nt	nt	?	nt	i	nt	nt	nt
CCOP(=S)(OCC)Oc1ncn(-c2ccccc2)n1	nt	nt	i	nt	i	nt	nt	nt
CCCCCCCCCC[n+]1cccc([C@@H]2CCCN2C)c1	nt	nt	i	nt	i	nt	nt	nt
CN1C(=O)C(c2ccc([N+](=O)[O-])cc2[N+](=O)[O-])C(=O)N(C)C1=O	i	40µM	i	i	i	?	?	i
Cc1ccc(C(=O)Cn2c(-c3ccccc3)noc2=O)cc1	i	?	i	i	i	nt	nt	nt
COC(=O)C1=C(c2ccc(C(C)=O)cc2)C[C@@H]2CC[C@H]1N2C(=O)N1CCCC1	-90	nt	nt	i	nt	nt	nt	nt
COc1ccc(/C=C/C2=CCN(C)CC2)cc1	i	i	i	i	i	nt	nt	nt
